In the library only some 18% were active in any assay of this set; here they are far more common.
GCN5L2 inh: qHTS Assay for Inhibitors of GCN5L2 | GCN5L2 HAT assay, ThioGlo1 CoA-SH fluorescence | Potency, µM (top dose mostly 58.9 µM), most hits filed as inhibitors | hit rate 0.21% among 390,000 | AID 504327, 2011
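Fluorescence readout, Ex340nm/Em540nm: ThioGlo1 (50uM final) reacts with free CoA thiol released as 20nM GCN5L2 acetylates H3(1-25) peptide (75uM) using acetyl-CoA (70uM). Compound and enzyme sat 15 min beforehand; 20 min room-temperature reaction.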
VDR inhibitor: Inhibitors of the vitamin D receptor (VDR): qHTS | Vitamin D3 receptor (Homo sapiens), P11473 | VDR-SRC2-3 peptide fluorescence polarization, 2 h | Potency, µM, hits mostly inhibitors | hit rate 0.93% among 400,000 | AID 504847, 2011
Target sequence (P11473 whole entry, looked up): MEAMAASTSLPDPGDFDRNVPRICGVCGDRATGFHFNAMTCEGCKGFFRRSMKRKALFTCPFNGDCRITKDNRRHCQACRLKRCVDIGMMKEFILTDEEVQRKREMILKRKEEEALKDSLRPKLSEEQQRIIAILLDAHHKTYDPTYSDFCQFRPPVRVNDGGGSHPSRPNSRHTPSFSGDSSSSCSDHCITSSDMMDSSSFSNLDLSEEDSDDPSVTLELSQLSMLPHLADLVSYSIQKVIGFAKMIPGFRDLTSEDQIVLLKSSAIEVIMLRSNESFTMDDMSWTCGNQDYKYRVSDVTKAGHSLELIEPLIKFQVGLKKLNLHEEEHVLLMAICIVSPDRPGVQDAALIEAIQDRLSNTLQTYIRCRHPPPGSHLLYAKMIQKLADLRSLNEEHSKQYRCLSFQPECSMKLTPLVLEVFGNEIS
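Fluorescence polarization assay of small-molecule disruption of VDR binding to coregulator peptide SRC2-3. Compounds and controls pin-transferred, then read after 2 h incubation at ambient room temperature.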
TDP1 cell CPT: qHTS for Inhibitors of human tyrosyl-DNA phosphodiesterase 1 (TDP1): qHTS in cells in presence of CPT | chicken DT40 Tdp1-/-;hTDP1 cells + 20 nM CPT, ATP luminescence, 48 h | Potency, µM (series often up to 46.2 µM), hits mostly inhibitors | hit rate 12% among 420,000 | AID 686979, 2013; note: nearly all actives have a fitted effect of over 55% in size
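Chicken DT40 Tdp1-/- cells stably complemented with human TDP1 were seeded at 400 cells/well in medium containing 20 nM camptothecin, exposed to pin-transferred compounds, and grown at 37 °C for at least 48 hr. Viability was read as ATP luminescence.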
DT40 TDP1 no CPT: qHTS for Inhibitors of human tyrosyl-DNA phosphodiesterase 1 (TDP1): qHTS in cells in absence of CPT; DT40 Tdp1-/- hTDP1 cells, no CPT, ATP luminescence, 48 h; Potency, µM (series often up to 46.2 µM), actives largely listed as inhibitors; hit rate 15% among 420,000; AID 686978, 2013; note: nearly all actives have a fitted effect of over 55% in size
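Compound effects on proliferation are scored in DT40 Tdp1-/-;hTDP1 cells in the absence of CPT. ATP levels (CellTiter-Glo luminescence) are recorded after a ≥48 hr, 37 °C incubation.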
TDP1 inh: qHTS Assay for Inhibitors of Tyrosyl-DNA Phosphodiesterase (TDP1). recombinant TDP1, AlphaScreen DNA substrate cleavage. Potency, µM (top dose mostly 130 µM), usual class: inhibitors. hit rate 0.28% among 350,000. AID 485290, 2010; note: nearly all actives have a fitted effect of over 40% in size
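Enzyme-compound mixtures sat 15 min at room temperature, followed by a 5 min reaction with 15 nM final substrate and 10 min with AlphaScreen beads. Recombinant human Tdp1 was used at 1 nM final.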
PLK1 PBD block: qHTS for Inhibitors of PLK1-PDB (polo-like kinase 1 - polo-box domain): Primary Screen. hit rate 2.8% among 360,000. Plk1 PBD binding of FITC phosphopeptide, fluorescence polarization. Potency, µM, actives largely listed as inhibitors; note: series mostly up to about 57 µM; nearly all actives have a fitted effect of over 65% in size
Hits are given with their value; i = inactive; ? = inconclusive; nt = no result shown; [ ] = another dose, or the depositor's remark. Calls come from the whole dose curve; as a rule, active = well fitted curve in the direction sought with a large enough effect; inconclusive = small, poorly fitted or top-dose-only effect, or another doubt; inactive = no such curve, though single readings can be large; an effect the other way counts as inactive or inconclusive.

SMILES | GCN5L2 inh | VDR inhibitor | TDP1 cell CPT | DT40 TDP1 no CPT | TDP1 inh | PLK1 PBD block
Cn1c(NCc2ccco2)nc2c1c(=O)n(Cc1ccc(Cl)cc1)c(=O)n2C | i | i | ? | 18.4µM | i | i
Nc1ccc(O)cc1C(=O)OCC(=O)c1ccc(C2CCCCC2)cc1 | i | i | ? | 21µM | i | i
CCCCc1cc(=O)oc2cc(OCC(=O)NCCN3CCOCC3)c(Cl)cc12 | i | i | 13µM | 18.4µM | i | i
COCCNC(=O)c1onc(CSc2ccc(F)c(F)c2)c1C(=O)NCCOC | nt | i | ? | i | nt | i
Cc1cccc(-n2ccnc2SCC(=O)Nc2ccccc2C(F)(F)F)c1 | i | i | ? | ? | i | nt
CCCCCCCCCCCCCCCCCCN(CCCCCCCCCCCCCCCCCC)c1ccc(/C=C/c2ccc(C=O)cc2)cc1 | nt | nt | i | i | nt | nt
Cc1cc(C)c(C)c(N=Nc2nc3ccccc3n2C)c1C | i | i | ? | 23.1µM | i | ?
CCc1ccc(C(=O)CSc2n[nH]c(C)n2)cc1 | i | ? | i | i | i | 27µM
CC(C)C[C@H]1CN(CCCC[C@H]2CNC(=O)C(=O)N2CCc2ccccc2)C(=O)C(=O)N1CCC1CCCCC1 | nt | nt | i | i | nt | i
O=S(=O)(C/C(=C/CO)S(=O)(=O)c1ccccc1)c1ccccc1 | i | ? | 0.82µM | 2.3µM | i | ?
COc1ccc(NC(=O)c2sc(=O)n(Cc3ccc4ccccc4c3)c2C)cc1OC | nt | nt | ? | ? | nt | i
CCOC(=O)CC1=CCc2c1ccc(OC)c2OC | nt | i | i | i | nt | i
O=C(Nc1ccnn1C1CCN(CCCC2CCCC2)CC1)c1ccccc1Cl | i | i | ? | ? | i | i
CN(Cc1ccccc1)C(=O)c1cccc(NC(=O)Cc2ccc(NC(=O)C3CCCN(C(=O)C4CCCCC4)C3)cc2)c1 (centres undefined) | nt | i | 16.4µM | ? | nt | i
CCc1ccc2occ(CC(=O)Nc3c(C(=O)c4ccc(F)cc4)oc4ccccc34)c2c1 | i | i | i | ? | i | nt
CCCSc1ccc([C@H]2N[C@@](CC(C)C)(C(=O)OC)[C@H]3C(=O)N(C)C(=O)[C@@H]23)cc1 | i | i | ? | ? | i | i
COc1ccc(C(N)c2csc(Nc3nncc4ccccc34)n2)cc1 (centres undefined) | nt | nt | ? | ? | nt | i
CCOc1ccc(CNC(=O)c2cccc(NC(=O)N3CCSc4ncccc43)c2)cc1OC | i | i | 16µM | 16µM | i | nt
Cc1ccc(NC(=O)N2CCCCCC2)cc1C | i | i | i | i | i | i
Cc1ccc2c(c1Br)/C(=N/N1C(=O)c3ccccc3C1=O)C(=O)N2 | i | ? | 20.6µM | 23.1µM | i | i
COc1ccc(-c2nc3cc(C)ccn3c2NCc2ccc3c(c2)OCO3)cc1 | i | i | ? | ? | i | i
CCOc1ccc(C(=O)NCC(c2ccc3c(c2)OCO3)N2CCN(c3ccccc3F)CC2)cc1 (centres undefined) | i | i | 16µM | 21µM | i | nt
CCc1c(O)nc(SCC(=O)Nc2ccccc2)n(-c2ccccc2C)c1=O | nt | nt | i | i | nt | i
COc1cccc2sc3ccc(NCCC4CCCN4C)cc3c(=O)c12 (centres undefined) | i | i | ? | ? | nt | i
Cc1onc(-c2ccccc2)c1CNS(=O)(=O)c1ccccc1[N+](=O)[O-] | i | i | i | ? | i | i
SMILES | GCN5L2 inh | VDR inhibitor | TDP1 cell CPT | DT40 TDP1 no CPT | TDP1 inh | PLK1 PBD block
CC(C)C(c1nnnn1Cc1ccccc1)N(CCCO)Cc1cc2cc3c(cc2[nH]c1=O)OCO3 (centres undefined) | i | i | ? | 16µM | i | i
O=C(CCN1C(=O)[C@@H]2Cc3ccccc3CN2C1=O)N[C@@H](C(=O)O)c1ccccc1 | i | i | i | i | nt | i
O=C(Nc1cccc(Cl)c1)Nc1ccnc(-c2cccnc2)n1 | i | i | ? | 21µM | i | i
c1coc(-c2nc(-c3ccco3)c(-c3ccco3)nc2-c2ccco2)c1 | ? | 40µM | ? | ? | 3.2µM | 12µM
Cc1nc2ccccc2n1CCc1nc2c3ccccc3nc(SCC(=O)Nc3cccc(C(F)(F)F)c3)n2n1 | i | i | ? | ? | i | nt
CN(c1cccc(NC(=O)c2ccc(N(C)S(=O)(=O)c3ccccc3)cc2)c1)S(C)(=O)=O | i | ? | 21µM | ? | i | 12µM
CCN(Cc1ccccc1)S(=O)(=O)c1ccc(C(=O)N(CCCN(C)C)c2nc3c(C)c(C)ccc3s2)cc1 | i | i | ? | 16µM | i | i
Cn1c(=O)c2cc(NC(=S)NCc3ccccc3F)ccc2n1C | nt | nt | i | i | nt | i
O=C(NCc1nc2ccccc2[nH]1)C1=C[C@@H](C2CCCCC2)C[C@@H](OCc2ccc(CO)cc2)O1 | i | i | ? | ? | i | i
CC1CCN(S(=O)(=O)c2ccc3c(ccn3CC(=O)NCc3ccccc3F)c2)CC1 | i | i | 20.6µM | ? | i | nt
O=c1[nH]c2ccc(NCc3ccccc3OCc3ccc(Cl)cc3)cc2[nH]1 | ? | i | 23µM | ? | i | i
CCOC(=O)c1ccc(NC(=O)CSc2nc(-c3ccc(F)cc3)cc(C(F)(F)F)c2C#N)cc1 | i | i | ? | ? | i | nt
CC(C)Nc1nc(Nc2ccc(C(N)=O)cc2)c2sccc2n1 | nt | nt | 26µM | ? | nt | i
Cc1oc(-c2ccccc2Cl)nc1CSc1nc2c(c(=O)[nH]1)CCCC2 | i | i | 13µM | 18.4µM | i | i
O=C(COc1ccc(Cl)cc1)Nc1nnc(S(=O)(=O)N2CCc3ccccc32)s1 | i | i | ? | 18µM | i | nt
CCn1c(C(=O)N2CCCC(C(=O)NCCCOC)C2)cc2sccc21 (centres undefined) | i | i | ? | ? | i | nt
COc1ccc(C2=NC3(CCCCCC3)N(CC(=O)Nc3cccc(Cl)c3)C2=O)cc1 | i | i | ? | ? | i | nt
CCN1CCN(C(=S)c2ccc([N+](=O)[O-])cc2)CC1 | i | 71µM | i | ? | i | 12µM
CC(=O)Nc1ccc(NC2=C/C(=N/S(=O)(=O)c3cccs3)c3ccccc3C2=O)cc1 | i | i | 13µM | 10µM | i | i
